Test results as given in PubChem BioAssay (EPA / NIEHS).
Active and inactive are the calls of the source. Rule for the calls: active = hit-call score of the fitted dose curve at least 0.9, where 1 is the maximum; inconclusive = response in the unintended direction; inactive = score below 0.9.

Target: Estrogen receptor (Homo sapiens) (UniProt P03372)
Experiment: OT_ERa_GFPERaERE_0120: Odyssey Thera (OT) 2-hour HeLa Transcription Induction Assay for Estrogen Receptor (AID 2283382)
Protocol: OT_ERa_GFPERaERE_0120 is a cell-based, single-readout assay that uses HeLa, a human cervix cell line, with measurements taken at 2 hours after chemical dosing in a 384-well plate.OT_ERa_GFPERaERE_0120 is one of one assay component(s) measured or calculated from the OT_ERa_GFPERaERE_0120 assay. It is designed to make measurements of fluorescent protein induction, a form of inducible reporter, as detected with optical microscopy: fluorescence microscopy signals by Microscopy technology.Data from the assay component OT_ERa_GFPERaERE_0120 was analyzed into 1 assay endpoint. This assay endpoint, OT_ERa_EREGFP_0120, was analyzed in the positive analysis fitting direction relative to DMSO as the negative control and baseline of activity. Using a type of inducible reporter, measures of receptor for gain-of-signal activity can be used to understand the reporter gene at the pathway-level as they relate to the gene ESR1. Furthermore, this assay endpoint can be referred to as a primary readout, because the performed assay has only produced 1 assay endpoint. To generalize the intended target to other relatable targets, this assay endpoint is annotated to the nuclear receptor intended target family, where the subfamily is steroidal.
All assay endpoints are quantified using high content image analysis algorithms.

Chain of Estrogen receptor (Homo sapiens) (P03372 whole entry, looked up): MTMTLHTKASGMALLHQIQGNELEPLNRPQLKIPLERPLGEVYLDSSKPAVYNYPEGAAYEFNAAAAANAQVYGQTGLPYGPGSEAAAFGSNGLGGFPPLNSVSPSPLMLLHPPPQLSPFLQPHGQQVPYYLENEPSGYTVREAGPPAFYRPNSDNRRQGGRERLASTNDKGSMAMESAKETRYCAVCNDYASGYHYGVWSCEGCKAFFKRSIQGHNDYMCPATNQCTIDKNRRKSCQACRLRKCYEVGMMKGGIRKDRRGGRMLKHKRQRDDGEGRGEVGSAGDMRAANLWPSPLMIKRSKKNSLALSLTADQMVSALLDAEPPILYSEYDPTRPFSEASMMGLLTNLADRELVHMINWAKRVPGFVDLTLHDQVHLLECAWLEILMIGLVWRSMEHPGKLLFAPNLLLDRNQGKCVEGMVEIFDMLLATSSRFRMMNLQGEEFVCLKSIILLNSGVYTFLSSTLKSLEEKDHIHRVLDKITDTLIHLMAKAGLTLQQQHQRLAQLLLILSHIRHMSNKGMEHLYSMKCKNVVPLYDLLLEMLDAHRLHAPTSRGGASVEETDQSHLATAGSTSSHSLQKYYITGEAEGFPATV

SMILES	outcome	AC50
CCCCc1ccc(N)cc1	inactive	
CCCCCCCCCC=O	inactive	
CCCCCCCCC	inactive	
CCCCCCCCCCCCCCCC(=O)OC[C@H](O)[C@H]1OC(=O)C(O)=C1O	inactive	
NC(=O)Nc1ccc(Cl)cc1	inactive	
CC(C)(C)C(=O)c1ccccc1	inactive	
CCCCOCCOCCOCCOCCO	inactive	
O=C1c2ccccc2C(=O)N1SC1CCCCC1		36.3 µM (active)
CC(C)c1cccc(O)c1	inactive	
Cc1ccc(S)cc1	inactive	
CCCCCCCCC=O	inactive	
OCCN1CCNCC1	inactive	
O=Nc1ccc(Nc2ccccc2)cc1		28.2 µM (active)
CC(=O)OCCC(C)CC(C)(C)C (configuration not stated)	inactive	
CC(=O)OCCOC(C)=O	inactive	
CCN(CC)c1ccc2c(-c3ccccc3C(=O)O)c3ccc(=[N+](CC)CC)cc-3oc2c1	inactive	
CC1COc2ccccc2N1C(=O)C(Cl)Cl (configuration not stated)	inactive	
CCC/C=C/C=O	inactive	
C=C(C)C(=O)O	inactive	
c1ccc(CCCc2ccccn2)cc1	inactive	
CC(C)(N)CO	inactive	
CN(C)CCCN	inactive	
NCCCN1CCOCC1	inactive	
CCCCCCCCCCCCCC(=O)O	inactive	
CC(=O)C=CC1=C(C)CCCC1(C)C	inactive	
OCCOCCOCCOCCO	inactive	
BrC1CCC(Br)C(Br)CCC(Br)C(Br)CCC1Br (configuration not stated)	inactive	
